Assay results reported in PubChem BioAssay.
A number with no mark means an inactive call. For some of these results: Entries with a potency or affinity are not part of this list. Activity calls are given as the source filed them. Unless noted, no rule for the calls is given here.

Experiments:
[1] = antimalarial activity against Dd2 strain (AID 2302;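 active = growth inhibition above 50% at the single 2 µM test dose, taken to imply half-maximal potency below 2 µM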;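 also: 0% = DMSO untreated growth and 100% = chloroquine plus artemisinin killed control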); settings: P. falciparum Dd2 in RBCs, LDH growth readout, 72 h; at 2 µM; stronger effect = higher value
[2] = human hepatoma cell viability loss – ATP luminescence, cytotoxicity control for P. falciparum antimalarial project, primary screen (AID 2303;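 active = inhibition above 50%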;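 also: 0% = DMSO wells and 100% = digitonin-killed cells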); settings: HepG2 viability, 24-48 h, at 10 µM, stronger effect = higher value
[3] = molecular target: L-lactate dehydrogenase (Plasmodium falciparum (isolate CDC / Honduras)) (UniProt Q27743); experiment: PfLDH activity inhibition – cell lysate, 3D7 strain, counter-screen for P. falciparum growth inhibition project (AID 2304);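 also: 0% = vehicle and 100% = reference inhibitor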; settings: P. falciparum 3D7 crude extract, LDH APAD/NBT absorbance; at 2 µM; stronger effect = higher value
Chain of L-lactate dehydrogenase (Plasmodium falciparum (isolate CDC / Honduras)) (Q27743 whole entry, looked up): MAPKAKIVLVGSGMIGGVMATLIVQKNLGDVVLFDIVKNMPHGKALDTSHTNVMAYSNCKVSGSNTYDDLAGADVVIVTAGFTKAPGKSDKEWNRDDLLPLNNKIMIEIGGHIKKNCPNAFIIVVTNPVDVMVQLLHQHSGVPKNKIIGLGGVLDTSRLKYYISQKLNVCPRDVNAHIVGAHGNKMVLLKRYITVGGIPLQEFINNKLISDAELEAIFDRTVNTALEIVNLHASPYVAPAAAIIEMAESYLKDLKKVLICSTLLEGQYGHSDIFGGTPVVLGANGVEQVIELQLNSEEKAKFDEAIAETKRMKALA

[4] = inhibition of 3D7 malaria parasite growth – strain 3D7 (AID 2306);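 also: 0% = DMSO wells and 100% = chloroquine plus artemisinin control wells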; settings: P. falciparum 3D7 erythrocytic growth, LDH absorbance, 72 h; at 2 µM; stronger effect = higher value
[5] = molecular target: Calcium-dependent protein kinase 1 (Plasmodium falciparum (isolate 3D7)) (UniProt P62344); experiment: PfCDPK1 kinase inhibitors, biochemical, TCAMS library (AID 1159585; cut-off not given, nearly all actives have IC50 up to about 0.98 µM;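 also: inhibitors leave more ATP so luminescence rises with inhibition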); settings: recombinant PfCDPK1, Kinase-Glo ATP depletion luminescence
Chain of Calcium-dependent protein kinase 1 (Plasmodium falciparum (isolate 3D7)) (P62344 whole entry, looked up): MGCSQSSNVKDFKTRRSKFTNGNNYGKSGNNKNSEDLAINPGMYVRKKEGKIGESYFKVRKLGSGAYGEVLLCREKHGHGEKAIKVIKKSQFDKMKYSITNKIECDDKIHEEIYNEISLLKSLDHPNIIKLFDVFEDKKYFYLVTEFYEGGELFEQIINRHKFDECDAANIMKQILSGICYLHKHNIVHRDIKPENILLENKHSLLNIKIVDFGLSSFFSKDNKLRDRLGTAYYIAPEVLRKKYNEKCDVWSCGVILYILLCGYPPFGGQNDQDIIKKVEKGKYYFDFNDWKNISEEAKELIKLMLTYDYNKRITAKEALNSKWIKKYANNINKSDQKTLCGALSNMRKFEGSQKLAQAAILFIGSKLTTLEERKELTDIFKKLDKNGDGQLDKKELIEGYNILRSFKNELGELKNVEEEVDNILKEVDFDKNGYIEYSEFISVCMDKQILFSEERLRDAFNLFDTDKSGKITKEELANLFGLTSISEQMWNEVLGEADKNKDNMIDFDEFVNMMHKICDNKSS

[6] = molecular target: Plasmodium falciparum protein kinase 6 (PK6, PF3D7_1337100) (UniProt Q8IDW1); experiment: PfPK6 kinase inhibitors, biochemical, TCAMS library (AID 1159586); settings: recombinant PfPK6, Kinase-Glo ATP depletion luminescence
Chain of Plasmodium falciparum protein kinase 6 (PK6, PF3D7_1337100) (Q8IDW1 1-305): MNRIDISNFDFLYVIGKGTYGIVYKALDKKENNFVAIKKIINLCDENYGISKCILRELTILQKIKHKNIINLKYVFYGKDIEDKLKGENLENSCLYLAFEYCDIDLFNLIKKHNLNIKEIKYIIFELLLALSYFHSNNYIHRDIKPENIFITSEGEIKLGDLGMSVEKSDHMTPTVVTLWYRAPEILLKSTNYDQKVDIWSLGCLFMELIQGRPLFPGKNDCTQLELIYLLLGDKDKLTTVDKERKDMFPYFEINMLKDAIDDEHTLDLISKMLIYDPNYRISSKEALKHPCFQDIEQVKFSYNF

[7] = molecular target: Protein kinase 7 (PK7), Plasmodium falciparum 3D7 (PF3D7_0213400) (UniProt Q7YTF7); experiment: inhibition of Plasmodium PK7 catalytic activity – biochemical, TCAMS antimalarial set, Kinase-Glo luminescence (AID 1159587); settings: recombinant PfPK7, Kinase-Glo ATP depletion luminescence
Chain of Protein kinase 7 (PK7), Plasmodium falciparum 3D7 (PF3D7_0213400) (Q7YTF7 1-343): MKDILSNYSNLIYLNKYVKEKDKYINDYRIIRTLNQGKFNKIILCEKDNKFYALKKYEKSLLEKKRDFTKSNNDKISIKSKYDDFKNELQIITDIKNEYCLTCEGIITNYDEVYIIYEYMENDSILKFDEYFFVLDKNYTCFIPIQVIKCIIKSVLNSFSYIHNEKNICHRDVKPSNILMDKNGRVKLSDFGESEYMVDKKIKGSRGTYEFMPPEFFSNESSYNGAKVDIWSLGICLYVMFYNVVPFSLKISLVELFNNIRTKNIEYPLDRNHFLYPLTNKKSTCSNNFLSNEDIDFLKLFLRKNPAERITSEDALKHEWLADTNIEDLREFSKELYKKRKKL

[8] = molecular target: Calcium-dependent protein kinase 4 (Plasmodium falciparum (isolate 3D7)) (UniProt Q8IBS5); experiment: PfCDPK4 kinase inhibitors, biochemical, TCAMS library (AID 1159588; cut-off not given, nearly all actives have IC50 up to about 0.91 µM); settings: recombinant PfCDPK4, Kinase-Glo ATP depletion luminescence
Chain of Calcium-dependent protein kinase 4 (Plasmodium falciparum (isolate 3D7)) (Q8IBS5 whole entry, looked up): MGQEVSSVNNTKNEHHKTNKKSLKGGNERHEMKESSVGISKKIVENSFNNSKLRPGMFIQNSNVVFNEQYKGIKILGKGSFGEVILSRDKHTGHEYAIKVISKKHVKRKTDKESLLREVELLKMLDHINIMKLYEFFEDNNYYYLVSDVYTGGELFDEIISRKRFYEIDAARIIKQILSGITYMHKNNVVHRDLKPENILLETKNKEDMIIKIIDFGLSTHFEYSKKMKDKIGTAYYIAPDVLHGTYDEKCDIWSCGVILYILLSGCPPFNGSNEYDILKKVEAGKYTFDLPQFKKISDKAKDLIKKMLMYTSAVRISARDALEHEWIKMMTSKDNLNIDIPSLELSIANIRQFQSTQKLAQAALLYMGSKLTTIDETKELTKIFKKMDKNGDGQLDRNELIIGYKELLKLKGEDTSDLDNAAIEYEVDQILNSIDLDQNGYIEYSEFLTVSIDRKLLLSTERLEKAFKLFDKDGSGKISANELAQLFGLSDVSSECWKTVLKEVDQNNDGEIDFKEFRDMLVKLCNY

COc1ccc(C=NNc2ccnc3ccccc23)c2ccccc12
growth inhibition [1]: 98% (active)
inhibition [2]: 27%
inhibition [3]: 0%
growth inhibition [4]: 102% (active)
outcome [5]: inactive
outcome [6]: inactive
outcome [7]: inactive
outcome [8]: inactive

CC[C@H](NC(=O)c1c(N)c(-c2sccc2Cl)nc2ccccc12)c1ccccc1
growth inhibition [1]: 92% (active)
inhibition [2]: 0%
inhibition [3]: -4%
growth inhibition [4]: 99% (active)
outcome [5]: inactive
outcome [6]: inactive
outcome [7]: inactive
outcome [8]: inactive

Cc1cccc2[nH]c(-c3cccc(-c4cccc(NC(=O)c5cnccc5C(F)(F)F)c4)c3)nc12
growth inhibition [1]: 47%
inhibition [2]: 7%
inhibition [3]: -11%
growth inhibition [4]: 98% (active)
outcome [5]: inactive
outcome [6]: inactive
outcome [7]: inactive
outcome [8]: inactive

CN1CCC(N2CCN(CCOc3cc(NC(=O)/C=C/c4ccccc4Cl)ccc3Br)CC2)CC1
growth inhibition [1]: 99% (active)
inhibition [2]: 36%
inhibition [3]: -1%
growth inhibition [4]: 101% (active)
outcome [5]: inactive
outcome [6]: inactive
outcome [7]: inactive
outcome [8]: inactive

COc1ccc(NC(=O)Nc2nc(-c3ccc(Cl)c(C)c3)cs2)cc1N1CCN(C)CC1
growth inhibition [1]: 89% (active)
inhibition [2]: 9%
inhibition [3]: 0%
growth inhibition [4]: 99% (active)
outcome [5]: inactive
outcome [6]: inactive
outcome [7]: inactive
outcome [8]: inactive

O=C(c1cccc(Cl)c1)N1CCN(c2ccc([N+](=O)[O-])c(NC3CC3)c2)CC1
growth inhibition [1]: 79% (active)
inhibition [2]: 11%
inhibition [3]: 4%
growth inhibition [4]: 100% (active)
outcome [5]: inactive
outcome [6]: inactive
outcome [7]: inactive
outcome [8]: inactive

CC(C)(C(=O)Nc1ccc(C2CCC(NCC3CC3)CC2)c(Cl)c1)c1ccc(C(F)(F)F)cc1 (stereo not drawn)
growth inhibition [1]: 18%
inhibition [2]: 64% (active)
inhibition [3]: -1%
growth inhibition [4]: 97% (active)
outcome [5]: inactive
outcome [6]: inactive
outcome [7]: inactive
outcome [8]: inactive

C=CCn1c(Cc2ccccc2)nnc1Sc1ccc(C#N)c([N+](=O)[O-])c1
growth inhibition [1]: 43%
inhibition [2]: 7%
inhibition [3]: 2%
growth inhibition [4]: 86% (active)
outcome [5]: inactive
outcome [6]: inactive
outcome [7]: inactive
outcome [8]: inactive

CCCn1c(SCC(=O)Nc2cc(Cl)ccc2Cl)n[nH]c1=O
growth inhibition [1]: 53% (active)
inhibition [2]: -5%
inhibition [3]: -2%
growth inhibition [4]: 88% (active)
outcome [5]: inactive
outcome [6]: inactive
outcome [7]: inactive
outcome [8]: inactive

Cc1cc(NCCc2ccccc2)nc(/N=C(\N)Nc2ccc(Cl)cc2)n1
growth inhibition [1]: 100% (active)
inhibition [2]: 7%
inhibition [3]: 4%
growth inhibition [4]: 102% (active)
outcome [5]: inactive
outcome [6]: inactive
outcome [7]: inactive
outcome [8]: inactive

Cc1[nH]c(C)c(-c2ccc(S(=O)(=O)c3ccc(Cl)cc3)cc2)c(=O)c1Cl
growth inhibition [1]: 96% (active)
inhibition [2]: -5%
inhibition [3]: 9%
growth inhibition [4]: 98% (active)
outcome [5]: inactive
outcome [6]: inactive
outcome [7]: inactive
outcome [8]: inactive

CCCc1c(C(=O)Nc2ccc3c(c2)CCN(C2CCC2)CC3)cnn1-c1ccc(Cl)cc1
growth inhibition [1]: 12%
inhibition [2]: 64% (active)
inhibition [3]: 2%
growth inhibition [4]: 92% (active)
outcome [5]: inactive
outcome [6]: inactive
outcome [7]: inactive
outcome [8]: inactive

O=C(Nc1ccsc1C(=O)NC1CCCCC1)c1ccc(F)cc1
growth inhibition [1]: 11%
inhibition [2]: 3%
inhibition [3]: 6%
growth inhibition [4]: 86% (active)
outcome [5]: inactive
outcome [6]: inactive
outcome [7]: inactive
outcome [8]: inactive

COc1ccc(-c2ccc(NC(=O)c3ccc(Cl)cc3)cc2)cc1CN1CCC(O)CC1
growth inhibition [1]: 15%
inhibition [2]: 20%
inhibition [3]: 5%
growth inhibition [4]: 89% (active)
outcome [5]: inactive
outcome [6]: inactive
outcome [7]: inactive
outcome [8]: inactive

COc1ccc(C2CC(=O)C3=C(C2)NC(C)=C(C(=O)OC2CCCC2)C3c2cccc(O)c2)cc1OC (stereo not drawn)
growth inhibition [1]: 98% (active)
inhibition [2]: 8%
inhibition [3]: -1%
growth inhibition [4]: 101% (active)
outcome [5]: inactive
outcome [6]: inactive
outcome [7]: inactive
outcome [8]: inactive

Cc1[nH]c(C)c(-c2ccc(Oc3ccc(F)cc3)cc2)c(=O)c1Cl
growth inhibition [1]: 98% (active)
inhibition [2]: 14%
inhibition [3]: 4%
growth inhibition [4]: 99% (active)
outcome [5]: inactive
outcome [6]: inactive
outcome [7]: inactive
outcome [8]: inactive

CCOC(=O)c1[nH]c(-c2ccccc2)nc1-n1nc(C)cc1C
growth inhibition [1]: 9%
inhibition [2]: 7%
inhibition [3]: 2%
growth inhibition [4]: 92% (active)
outcome [5]: inactive
outcome [6]: inactive
outcome [7]: inactive
outcome [8]: inactive

Cc1noc(-c2ccccc2)c1CN1CCCC2(CC(C(=O)NCc3cccc(F)c3F)=NO2)C1 (stereo not drawn)
growth inhibition [1]: 28%
inhibition [2]: -1%
inhibition [3]: -1%
growth inhibition [4]: 85% (active)
outcome [5]: inactive
outcome [6]: inactive
outcome [7]: inactive
outcome [8]: inactive

COc1cccc(-c2ccc3c(-c4cccc(NC(C)=O)c4)cnc(N)c3c2)c1
growth inhibition [1]: 83% (active)
inhibition [2]: 71% (active)
inhibition [3]: -6%
growth inhibition [4]: 99% (active)
outcome [5]: inactive
outcome [6]: inactive
outcome [7]: inactive
outcome [8]: inactive

CCOc1ccc(N(CC)S(=O)(=O)c2cc(Br)cc3c2N(C(=O)C2CC2)CC3)cc1
growth inhibition [1]: 97% (active)
inhibition [2]: -4%
inhibition [3]: -5%
growth inhibition [4]: 99% (active)
outcome [5]: inactive
outcome [6]: inactive
outcome [7]: inactive
outcome [8]: inactive

CN1CCN(Cc2cccc(-c3ccc4c(Nc5ccc(F)cc5Cl)ccnc4c3)c2)CC1
growth inhibition [1]: 100% (active)
inhibition [2]: 20%
inhibition [3]: -1%
growth inhibition [4]: 101% (active)
outcome [5]: inactive
outcome [6]: inactive
outcome [7]: inactive
outcome [8]: inactive

Cc1cc(N[C@@H](Cc2ccccc2)C(=O)NCCOc2ccccc2)nc(NCC2CCCCC2)n1
growth inhibition [1]: 75% (active)
inhibition [2]: 30%
inhibition [3]: -1%
growth inhibition [4]: 100% (active)
outcome [5]: inactive
outcome [6]: inactive
outcome [7]: inactive
outcome [8]: inactive

NC(=NCCCc1ccccc1)c1cccc(C(N)=NCCCc2ccccc2)n1
growth inhibition [1]: -1%
inhibition [2]: 44%
inhibition [3]: -6%
growth inhibition [4]: 98% (active)
outcome [5]: inactive
outcome [6]: inactive
outcome [7]: inactive
outcome [8]: inactive

CN1CCCc2cc(NC(=O)c3cc(-c4ccc(Cl)cc4)cs3)ccc2C1
growth inhibition [1]: 34%
inhibition [2]: 15%
inhibition [3]: 4%
growth inhibition [4]: 100% (active)
outcome [5]: inactive
outcome [6]: inactive
outcome [7]: inactive
outcome [8]: inactive

N[C@@H](CCNCc1ccc(-c2cccnc2)cc1)Cc1ccc(F)c(F)c1
growth inhibition [1]: 57% (active)
inhibition [2]: 45%
inhibition [3]: 2%
growth inhibition [4]: 98% (active)
outcome [5]: inactive
outcome [6]: inactive
outcome [7]: inactive
outcome [8]: inactive

COc1ccc2nc(C)cc(Nc3ccc(Cl)cc3)c2c1
growth inhibition [1]: 3%
inhibition [2]: 10%
inhibition [3]: -2%
growth inhibition [4]: 89% (active)
outcome [5]: inactive
outcome [6]: inactive
outcome [7]: inactive
outcome [8]: inactive

Cc1c(N)ccc2[nH]c(-c3ccc(N)cc3)nc12
growth inhibition [1]: 40%
inhibition [2]: 0%
inhibition [3]: 0%
growth inhibition [4]: 97% (active)
outcome [5]: inactive
outcome [6]: inactive
outcome [7]: inactive
outcome [8]: inactive

N#Cc1ccc(NC(=O)N2CCCN(CCCCCNC(=O)/C=C/c3ccc(Cl)c(Cl)c3)CC2)cc1
growth inhibition [1]: 4%
inhibition [2]: 32%
inhibition [3]: 0%
growth inhibition [4]: 100% (active)
outcome [5]: inactive
outcome [6]: inactive
outcome [7]: inactive
outcome [8]: inactive

O=c1cc(-c2ccc3ccccc3c2)[nH]c2ccccc12
growth inhibition [1]: 44%
inhibition [2]: 25%
inhibition [3]: -3%
growth inhibition [4]: 81% (active)
outcome [5]: inactive
outcome [6]: inactive
outcome [7]: inactive
outcome [8]: inactive

O=C(Nc1ccc(C(F)(F)F)cc1)NC1CCN(c2ccnc3ccccc23)CC1
growth inhibition [1]: 62% (active)
inhibition [2]: 46%
inhibition [3]: -2%
growth inhibition [4]: 103% (active)
outcome [5]: inactive
outcome [6]: inactive
outcome [7]: inactive
outcome [8]: inactive

Cn1cnc(CCNC(=O)c2cccc(-c3ccc(-c4nc5ccc(F)cc5[nH]4)cc3)c2)c1
growth inhibition [1]: 5%
inhibition [2]: 26%
inhibition [3]: 4%
growth inhibition [4]: 88% (active)
outcome [5]: inactive
outcome [6]: inactive
outcome [7]: inactive
outcome [8]: inactive

Cc1ccccc1C1CCN(C2CCC(NC(=O)/C=C/c3cc(C(F)(F)F)ccc3F)CC2)CC1 (stereo not drawn)
growth inhibition [1]: 45%
inhibition [2]: 56% (active)
inhibition [3]: -2%
growth inhibition [4]: 100% (active)
outcome [5]: inactive
outcome [6]: inactive
outcome [7]: inactive
outcome [8]: inactive

CCCNCc1ccc(-c2ccc(CN(Cc3cnc(C)cn3)C(=O)c3nn(-c4ccccc4)nc3C)cc2)nc1
growth inhibition [1]: 49%
inhibition [2]: 22%
inhibition [3]: 0%
growth inhibition [4]: 99% (active)
outcome [5]: inactive
outcome [6]: inactive
outcome [7]: inactive
outcome [8]: inactive

CC(C)OC(=O)c1ccccc1S(N)(=O)=O
growth inhibition [1]: -2%
inhibition [2]: -6%
inhibition [3]: 1%
growth inhibition [4]: 97% (active)
outcome [5]: inactive
outcome [6]: inactive
outcome [7]: inactive
outcome [8]: inactive

CN(C)c1ccc(CN2CCC(CNC(=O)c3cc(-c4ccccc4Cl)cs3)C2)cc1 (stereo not drawn)
growth inhibition [1]: 5%
inhibition [2]: 29%
inhibition [3]: -3%
growth inhibition [4]: 91% (active)
outcome [5]: inactive
outcome [6]: inactive
outcome [7]: inactive
outcome [8]: inactive

COc1ccc(C(=O)Nc2ccc3nc(N4CCCCC4)cc(C)c3c2)cc1OC
growth inhibition [1]: 7%
inhibition [2]: 15%
inhibition [3]: 3%
growth inhibition [4]: 92% (active)
outcome [5]: inactive
outcome [6]: inactive
outcome [7]: inactive
outcome [8]: inactive

Cc1onc(-c2ccccc2)c1-c1nc(NC2CCCC(C)C2)no1 (stereo not drawn)
growth inhibition [1]: 46%
inhibition [2]: 22%
inhibition [3]: -3%
growth inhibition [4]: 101% (active)
outcome [5]: inactive
outcome [6]: inactive
outcome [7]: inactive
outcome [8]: inactive

CCCN(CCC)CCCCC(C)Nc1c2ccc(Cl)cc2nc2ccc(OC)cc12 (stereo not drawn)
growth inhibition [1]: 100% (active)
inhibition [2]: 42%
inhibition [3]: -2%
growth inhibition [4]: 102% (active)
outcome [5]: inactive
outcome [6]: inactive
outcome [7]: inactive
outcome [8]: inactive

O=C(Nc1cccc(CN2CCCN(Cc3ccsc3)CC2)c1)c1cc2ccccc2s1
growth inhibition [1]: 29%
inhibition [2]: 25%
inhibition [3]: 5%
growth inhibition [4]: 96% (active)
outcome [5]: inactive
outcome [6]: inactive
outcome [7]: inactive
outcome [8]: inactive

Cc1cccc2[nH]c(-c3ccc(-c4ccc(CN5CCCC(O)C5)cc4)cc3)nc12 (stereo not drawn)
growth inhibition [1]: 54% (active)
inhibition [2]: 41%
inhibition [3]: 6%
growth inhibition [4]: 100% (active)
outcome [5]: inactive
outcome [6]: inactive
outcome [7]: inactive
outcome [8]: inactive

O=C(Nc1ccc([N+](=O)[O-])cc1)Nc1cc(OCC(F)(F)F)cc(OCC(F)(F)F)c1
growth inhibition [1]: 100% (active)
inhibition [2]: 71% (active)
inhibition [3]: 5%
growth inhibition [4]: 100% (active)
outcome [5]: inactive
outcome [6]: inactive
outcome [7]: inactive
outcome [8]: inactive
